Experimental data reported in PubChem BioAssay AID651730 (NMMLSC, 2012).
The source made the active and inactive calls. How the calls were made is not given here.

test: V-ATPase regulators in yeast, S. cerevisiae, pHLuorin, powder sets 2-3, dose response (AID 651730); conditions: S. cerevisiae vacuolar pH, pHluorin fluorescence; series mostly up to 100 µM

outcome, inactive:
O=C(c1cccc(Cl)n1)N1CCN(c2nc3ccc(F)cc3s2)CC1
O=C(Nc1ccccc1N1CCOCC1)c1cc(Cl)ccn1
Nc1ncc(C(=O)N2CCN(c3nc4ccc(F)cc4s3)CC2)o1
N#Cc1ccnc(C(=O)N2CCN(c3nc4ccc(F)cc4s3)CC2)c1
CS(=O)(=O)c1ccc(C(=O)N2CCN(c3nc4ccc(F)cc4s3)CC2)o1
CN(C)C(=O)c1cccc(C(=O)Nc2ccccc2N2CCOCC2)c1
O=C(c1cccc(C(F)(F)F)n1)N1CCN(c2nc3ccc(F)cc3s2)CC1
Cc1ccnc(C(=O)Nc2ccccc2N2CCOCC2)c1
Cc1ccc(C(=O)Nc2ccccc2N2CCOCC2)o1
CN(C)C(=O)c1cccc(C(=O)N2CCN(c3nc4ccc(F)cc4s3)CC2)c1
Nc1ncc(C(=O)Nc2ccccc2N2CCOCC2)o1
O=C(c1ccc(-c2ccccc2)o1)N1CCN(c2nc3ccc(F)cc3s2)CC1
Cc1ccnc(C(=O)N2CCN(c3nc4ccc(F)cc4s3)CC2)c1
O=C(c1cccc(Br)n1)N1CCN(c2nc3ccc(F)cc3s2)CC1
COCc1cccc(C(=O)Nc2ccccc2N2CCOCC2)c1
COCc1ccc(C(=O)Nc2ccccc2N2CCOCC2)o1
N#Cc1ccnc(C(=O)Nc2ccccc2N2CCOCC2)c1
Cc1cncc(C(=O)Nc2ccccc2N2CCOCC2)n1
NC(=O)c1cccc(C(=O)N2CCN(c3nc4ccc(F)cc4s3)CC2)c1
